This passage reports GFP response vs DMSO results from PubChem BioAssay AID2023 (NMMLSC, 2009).

Each structure is given as a SMILES string. Among all 320,000 compounds or so, about 1,100 (0.34%) were called active. What follows is part of a selection rich in actives, with near analogues and random picks from the rest. Unmarked numbers belong to inactive results.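 Rule for the calls: active = GFP response vs DMSO above a set limit, about the screen mean plus 3 SD (cut at about 150% in these data); inconclusive = under 70 cell events counted for the yeast strain; inactive = the rest.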

A short description of the assay: modulators of LAP4-GFP expression in yeast, primary screen, S. cerevisiae, multiplex flow cytometry, MLPCN library (AID 2023). Conditions: 3 h, at 10 µM, stronger effect = higher value, median GFP as percent of DMSO wells.
For `COc1cnc(-c2ccccn2)nc1Oc1ccc(C(C)(C)C)cc1`, the GFP response vs DMSO is 107%.

Take `COc1ccc(S(=O)(=O)N2CCN(CC(=O)N3CCOCC3)CC2)cc1OC`: the GFP response vs DMSO is 95%.

Regarding `C/C(=N\NS(=O)(=O)c1ccc(Cl)cc1)c1ccc(NC(=O)c2ccco2)cc1`, the GFP response vs DMSO was 94.4%.

`CCOC(=O)CCC(=O)OCC(=O)NC(C)C1CC2CCC1C2` (centres undefined): the GFP response vs DMSO is 100%.

With `COC(=O)c1cc(S(=O)(=O)NC2CCN(Cc3ccccc3)CC2)cn1C`, the GFP response vs DMSO was 95.7%.

Turning to `O=C1CCN(CCCc2ccccc2)CCN1CCO`, the GFP response vs DMSO is 109%.

`N#C/C(=C\N1CCOCC1)S(=O)(=O)c1ccc(Cl)cc1`: the GFP response vs DMSO is 113%.

`O=C(CC1SC(=Nc2ccccc2F)N(CCN2CCOCC2)C1=O)Nc1ccc(F)cc1F` (centres undefined): the GFP response vs DMSO is 126%.

Turning to `O=C(CC1N=C2c3ccccc3N=C(SCc3ccccc3Cl)N2C1=O)NCc1ccco1` (centres undefined), the GFP response vs DMSO is 97.5%.

Consider `CN(C)c1nc(=Nc2cccc(Cl)c2)ss1`, for which the GFP response vs DMSO was 191% (active).

With `Oc1c(Cl)cc(Cl)c(Cl)c1Cc1c(O)c(Cl)cc(Cl)c1Cl`, the GFP response vs DMSO is 174% (active).

For the compound `O=C(/C=C/c1ccc(Cl)cc1Cl)c1cccnc1`, the GFP response vs DMSO was 99.4%.

As for `CCOC(=O)/C=c1\s/c(=C\c2ccc(C#N)cc2)c(=O)n1CC(=O)Nc1cccc(C)c1C`, the GFP response vs DMSO was 96.9%.

With `O=C(CCC1CCN(C(=O)c2cccc(Cl)c2F)CC1)Nc1ccccc1`, the GFP response vs DMSO was 106%.

For the compound `C[C@H](NC(=O)C1CC(=O)N(c2ccc3c(c2)OCO3)C1)C(=O)NCc1ccco1` (some centres undefined), the GFP response vs DMSO is 94%.

Regarding `Cc1ccc(C(CNC(=O)Nc2ccccc2)N2CCN(C)CC2)cc1` (centres undefined), the GFP response vs DMSO was 102%.

For `N/C(=N\OC(=O)CCC1CCCCC1)c1ccccn1`, the GFP response vs DMSO was 92.5%.

Consider `Nc1cc(N)nc(SCc2cccc(F)c2)n1`, for which the GFP response vs DMSO is 97.2%.

Regarding `CCC(=O)N1CCC(C(N)=O)(N2CCCCC2)CC1`, the GFP response vs DMSO is 95.6%.

Take `Cc1ccc(CS(=O)Cc2ccc(C(=O)N3CCOCC3)o2)cc1` (centres undefined): the GFP response vs DMSO is 103%.

Take `CC(C)C(=O)Nc1c2c(nn1-c1ccccc1)CSC2`: the GFP response vs DMSO was 104%.

On to `Cc1ccc(SC(CC(=O)c2ccc(C(C)(C)C)cc2)C(=O)O)cc1` (centres undefined), for which the GFP response vs DMSO was 170% (active).

`CC(C(=O)Nc1ccccc1-c1ccccc1)N1CCOCC1` (centres undefined): the GFP response vs DMSO was 100%.

For the compound `CN(C)S(=O)(=O)c1cc(C(=O)Nc2ccn(C)n2)c(Cl)cc1Cl`, the GFP response vs DMSO is 6410% [may fluoresce green] (active).

Regarding `CC(C)=CCC/C(C)=C/C(=O)O`, the GFP response vs DMSO was 105%.

For the compound `CCOc1ccc(/C=N/NC(N)=S)cc1`, the GFP response vs DMSO is 109%.

Turning to `Oc1ccc(Br)cc1C=Nc1ccc2[nH]ncc2c1`, the GFP response vs DMSO is 93.5%.

As for `O=C1C=CC(=O)N1c1ccc(N2CCCCC2)cc1`, the GFP response vs DMSO was 179% (active).

As for `Cc1onc(-c2c(F)cccc2Cl)c1C(=O)OCC(=O)N1C(C)CCCC1C` (centres undefined), the GFP response vs DMSO was 107%.

Take `O=C(Nc1ccc2ccccc2c1)/C(=C/c1cccc(Br)c1)NC(=O)c1ccco1`: the GFP response vs DMSO was 91%.

As for `COC(=O)Nc1ccc(S(=O)(=O)N2CCN(CCN3C(=O)C4C5C=CC(C5)C4C3=O)CC2)cc1` (centres undefined), the GFP response vs DMSO is 95.9%.

Take `CCN(c1ccccc1)S(=O)(=O)c1cc2c(cc1C)n(C)c(=O)c(=O)n2C`: the GFP response vs DMSO is 99.4%.

For the compound `CC(C)Oc1ccc(S(=O)(=O)N2CCOCC2)cc1NC(=O)C1CSC2(C)CCC(=O)N12` (centres undefined), the GFP response vs DMSO is 106%.

Turning to `COC(=O)Cn1cc(/C=C/[N+](=O)[O-])c2ccccc21`, the GFP response vs DMSO is 164% (active).

For `CCCC(=O)Nc1ncnc2c1ncn2[C@@H]1O[C@@H]2OP(=O)(O)OC[C@H]2[C@H]1OC(=O)CCC`, the GFP response vs DMSO is 103%.

Regarding `O=C(O)CN1c2cccc3cccc(c23)S1(=O)=O`, the GFP response vs DMSO was 92.9%.

Turning to `COc1ccc(-n2c(C)cc(C(=O)CN3C(=O)NC4(CCc5ccccc54)C3=O)c2C)cc1` (centres undefined), the GFP response vs DMSO was 96.4%.

Consider `C#CCOCCOCCOCCNc1nc(N2CCN(C(=O)CCCCCCCCCCNC(=O)Cn3cc(CCCCCN)nn3)CC2)nc(N2CCN(C(=O)CCCCCCCCCCNC(=O)[C@H](CO)n3cc(CCCSC)nn3)CC2)n1`, for which the GFP response vs DMSO is 118%.

With `CCOc1ccc(C(c2c(C)[nH][nH]c2=O)c2c(C)[nH][nH]c2=O)cc1OCC`, the GFP response vs DMSO was 128%.

`CC(=O)c1c(C)n([O-])c2ccccc2[n+]1=O`: the GFP response vs DMSO is 99.9%.

On to `Cc1cccc(C)c1N1CCN(S(=O)(=O)N2CCOCC2)CC1`, for which the GFP response vs DMSO was 110%.

In the case of `O=Cc1c(NCCCN2CCCC2=O)c2ccccc2[nH]c1=O`, the GFP response vs DMSO is 100%.

Turning to `Cc1ccc(CSCC(N)C(=O)O)cc1` (centres undefined), the GFP response vs DMSO is 97%.

With `CCOc1ccc(CCNC(=O)CN2C(=O)NC3(CCc4ccccc43)C2=O)cc1OCC` (centres undefined), the GFP response vs DMSO is 98.4%.

`CCN(CC)c1ccc2cc(C(=O)O)c(=O)oc2c1`: the GFP response vs DMSO was 157% (active).

Regarding `Cc1cc(C)nc(S/C=C/C(=O)c2ccccc2)n1`, the GFP response vs DMSO was 239% (active).

`COc1ccccc1N1CCN(S(=O)(=O)c2ccc(Cl)cc2)CC1`: the GFP response vs DMSO was 110%.

For `CC(C)Oc1ccc(CCC(=O)NNC(=S)NCc2ccccc2)cc1`, the GFP response vs DMSO is 103%.

As for `C[C@H]1CC[C@]2(O[C@@H](CCO)C[C@@H](O)[C@@H]2O)O1`, the GFP response vs DMSO was 105%.

Turning to `COc1ccc(O[C@H]2C=C[C@@H](c3ccccc3)O[C@@H]2CO/N=C/C[C@@H]2C=C[C@H](OC(C)=O)[C@@H](COC(C)=O)O2)cc1`, the GFP response vs DMSO is 111%.

With `Cc1cc(Oc2ccc(Cl)cc2)nc(SCC(=O)c2ccccc2)n1`, the GFP response vs DMSO is 103%.

On to `O=C(Cc1ccccc1)NC(=S)Nc1ccc(N2CCCCC2)cc1`, for which the GFP response vs DMSO is 111%.

In the case of `COc1cccc(NC(=O)COc2cccnc2[N+](=O)[O-])c1`, the GFP response vs DMSO is 94.7%.

Regarding `Cc1cccc(NS(=O)(=O)c2ccc(C(=O)NCC(C)(C)N3CCOCC3)cc2)c1C`, the GFP response vs DMSO was 103%.

Turning to `COC(=O)c1ccc(N2CCOCC2)c(NC(=O)c2ccc(Br)o2)c1`, the GFP response vs DMSO was 84.3%.

For `CC(CCc1ccc(O)cc1)NCc1ccc(Cl)cc1Cl` (centres undefined), the GFP response vs DMSO was 99.7%.

As to `COc1ccc(CN2CN(C(C)C)CSC2=S)cc1`, the GFP response vs DMSO was 162% (active).

As for `O=C(c1ccc(Cl)c([N+](=O)[O-])c1)N1CCN(c2ccccc2)CC1`, the GFP response vs DMSO is 165% (active).

On to `COc1ccc(N(CC(=O)NCC2CCCO2)C(=O)CCC(=O)Nc2nccs2)c(OC)c1` (centres undefined), for which the GFP response vs DMSO was 91.8%.
